# Reference: PubChem BioAssay (NCATS)
# Records with an inconclusive call do not appear. Where a call stands in place of a potency, no number is given. The source made the active and inactive calls. Unless noted, calls follow the shape of the dose curve; as a rule, active = well fitted curve in the direction sought with a large enough effect; inconclusive = small, poorly fitted or top-dose-only effect, or another doubt; inactive = no such curve, though single readings can be large; an effect the other way counts as inactive or inconclusive.
# Key:
# [1] = target: Cytochrome P450 2C9 (Homo sapiens) (UniProt P11712); experiment: Cytochrome P450 family 2 subfamily C member 9 (CYP2C9) small molecule antagonists: luciferase biochemical (cell-free) qHTS assay (AID 1645842; active = well fitted curve in the direction sought with a large enough effect in the repeat runs; an effect the other way counts as inactive or inconclusive; also: nearly all actives have a fitted effect of over 55% in size; also: potency is read from the fitted curve at half-maximal effect)
# Cytochrome P450 2C9 (Homo sapiens), sequence (P11712 whole entry, looked up): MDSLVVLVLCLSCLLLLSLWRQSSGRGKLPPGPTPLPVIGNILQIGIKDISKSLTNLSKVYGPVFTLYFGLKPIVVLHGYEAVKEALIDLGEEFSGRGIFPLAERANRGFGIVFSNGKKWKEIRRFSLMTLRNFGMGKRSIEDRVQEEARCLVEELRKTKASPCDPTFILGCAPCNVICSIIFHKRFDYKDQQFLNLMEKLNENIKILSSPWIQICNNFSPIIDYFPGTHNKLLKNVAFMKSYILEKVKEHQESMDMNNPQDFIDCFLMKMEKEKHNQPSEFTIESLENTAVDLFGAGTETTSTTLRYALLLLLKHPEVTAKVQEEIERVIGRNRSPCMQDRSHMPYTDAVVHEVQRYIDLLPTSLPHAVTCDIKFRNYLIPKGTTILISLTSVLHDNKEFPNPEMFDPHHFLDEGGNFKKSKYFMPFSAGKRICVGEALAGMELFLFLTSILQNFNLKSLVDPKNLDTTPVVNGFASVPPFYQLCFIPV
# Summary of the method: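 Luminescence, after 20 min with luciferin detection reagent, reflected CYP2C9 turnover during a 1 h NADPH-driven reaction at 37C. Enzyme-substrate mix contained 0.4% bovine serum albumin and was preincubated with compound 10 min at room temperature.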
# [2] = target: Papain (Carica papaya) (UniProt P00784); experiment: Primary qHTS assay for inhibitors of the protease papain (AID 1645873);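 also: papain turnover of Z-FR-AMC read as the AMC fluorescence gain over 10 min; series mostly up to about 50 µM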
# Papain (Carica papaya), sequence (P00784 whole entry, looked up): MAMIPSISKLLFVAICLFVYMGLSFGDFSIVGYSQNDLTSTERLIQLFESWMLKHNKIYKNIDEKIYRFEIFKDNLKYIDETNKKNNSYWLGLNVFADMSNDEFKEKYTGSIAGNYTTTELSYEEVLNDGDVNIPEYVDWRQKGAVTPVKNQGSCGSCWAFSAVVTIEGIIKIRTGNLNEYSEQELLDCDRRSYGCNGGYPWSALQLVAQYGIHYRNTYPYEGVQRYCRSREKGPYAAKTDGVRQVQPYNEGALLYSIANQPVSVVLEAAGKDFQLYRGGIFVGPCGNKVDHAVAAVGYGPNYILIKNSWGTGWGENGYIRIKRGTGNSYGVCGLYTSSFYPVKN
# [3] = A High-Content qHTS Against Drug Library for the Identification of Small Molecules that Inhibit DYT1 Early Onset Primary Dystonia-Associated Cell Pathology (AID 1645839; calls by dose curve; also: series mostly up to about 46 µM)
# Summary of the method: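 In this high-content image screen, delE TorsinA mislocalization in inducible Flp-In 293 cells is scored as %pathology, with cell count serving as the counterscreen. Compound exposure lasts 48 h under tetracycline induction in reduced-serum medium.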
# [4] = target: Cytochrome P450 2D6 (Homo sapiens) (UniProt P10635); experiment: Cytochrome P450 family 2 subfamily D member 6 (CYP2D6) small molecule antagonists: luciferase biochemical (cell-free) qHTS assay (AID 1645840; active = well fitted curve in the direction sought with a large enough effect in the repeat runs; an effect the other way counts as inactive or inconclusive; also: nearly all actives have a fitted effect of over 55% in size; also: potency is read from the fitted curve at half-maximal effect)
# Cytochrome P450 2D6 (Homo sapiens), sequence (P10635 whole entry, looked up): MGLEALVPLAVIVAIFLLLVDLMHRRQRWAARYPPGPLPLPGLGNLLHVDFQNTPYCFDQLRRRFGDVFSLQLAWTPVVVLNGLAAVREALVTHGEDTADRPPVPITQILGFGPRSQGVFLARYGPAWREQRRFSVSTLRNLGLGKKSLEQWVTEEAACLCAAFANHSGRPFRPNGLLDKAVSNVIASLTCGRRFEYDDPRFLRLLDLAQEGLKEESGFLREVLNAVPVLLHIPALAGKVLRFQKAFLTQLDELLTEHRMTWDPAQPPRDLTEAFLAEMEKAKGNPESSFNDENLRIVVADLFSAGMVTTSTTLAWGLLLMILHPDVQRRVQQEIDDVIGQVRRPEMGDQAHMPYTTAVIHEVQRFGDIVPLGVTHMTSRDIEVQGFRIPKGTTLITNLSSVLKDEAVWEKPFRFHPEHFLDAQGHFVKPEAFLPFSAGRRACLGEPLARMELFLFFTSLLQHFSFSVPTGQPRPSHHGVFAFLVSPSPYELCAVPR
# Summary of the method: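 P450-Glo luminescent screen: recombinant CYP2D6 enzyme–proluciferin substrate mix preincubated with compound 10 min at room temperature, then NADPH regeneration added for 1 h at room temperature. Detection reagent added for 20 min; luciferin light read as relative luminescence units.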
# [5] = Primary qHTS for inhibitors of nuclear receptor binding SET domain protein 2 (NSD2) in an isogenic RCH-ACV NSD2 p.E1099K mutant (9B) (AID 1645876); also: nearly all actives have a fitted effect of over 70% in size; also: potency is read from the fitted curve at half-maximal effect
Structure (SMILES),Potency [1],Potency [2],Potency [3],Potency [4],Potency [5]
CCNC(=O)N1CCN(CCCC(c2ccc(F)cc2)c2ccc(F)cc2)CC1,inactive,inactive,–,–,–
CC(N=C(NC#N)Nc1ccncc1)C(C)(C)C (stereo not given),3.89 µM (active),inactive,inactive,21.9 µM (active),inactive
COCC(=O)O[C@]1(CCN(C)CCCc2nc3ccccc3[nH]2)CCc2cc(F)ccc2[C@@H]1C(C)C,inactive,–,–,0.049 µM (active),10.6 µM (active)
CN(C)CCCN1c2ccccc2Sc2ccc(C(F)(F)F)cc21,inactive,inactive,–,0.0977 µM (active),21.1 µM (active)
CC(C)NNC(=O)c1ccncc1,inactive,inactive,inactive,inactive,inactive
CN(C)CCOC(=O)COc1ccc(Cl)cc1,inactive,inactive,inactive,–,inactive
CC(=O)[C@@]1(O)CC[C@H]2[C@@H]3CCC4=CC(=O)CC[C@]4(C)[C@H]3CC[C@@]21C,–,inactive,inactive,–,inactive
C[n+]1cc2c3c(ccc2c2ccc4cc5c(cc4c21)OCO5)OCO3,–,inactive,–,6.74 µM (active),0.58 µM (active)
C[C@H](CS)C(=O)N1CCC[C@H]1C(=O)O,inactive,–,inactive,inactive,inactive
CC(C)NCC(O)c1cc(O)cc(O)c1 (stereo not given),inactive,inactive,inactive,–,inactive
Nc1c2c(nc3ccccc13)CCCC2O (stereo not given),inactive,inactive,inactive,15.5 µM (active),inactive
CCN(CC)CCOCCOC(=O)C1(c2ccccc2)CCCC1,inactive,inactive,inactive,–,inactive
NS(=O)(=O)c1cc2c(cc1Cl)NC(C1CC3C=CC1C3)NS2(=O)=O (stereo not given),–,inactive,inactive,–,inactive
CCN(Cc1ccncc1)C(=O)C(CO)c1ccccc1 (stereo not given),–,inactive,inactive,inactive,inactive
COC(=O)C1=C(C)NC(C)=C(C(=O)OCCN(C)Cc2ccccc2)C1c1cccc([N+](=O)[O-])c1 (stereo not given),–,inactive,–,–,–
CC(=O)Oc1cc(C(C)C)c(OCCN(C)C)cc1C,inactive,inactive,inactive,8.71 µM (active),inactive
CC(=O)OC(C)C[N+](C)(C)C (stereo not given),inactive,inactive,inactive,–,inactive
Cc1cc(C)c(/C=C2\C(=O)Nc3ccccc32)[nH]1,9.77 µM (active),inactive,inactive,inactive,inactive
COc1cc2c(cc1OC)-c1cc(=Nc3c(C)cc(C)cc3C)n(C)c(=O)n1CC2,0.49 µM (active),–,–,12.3 µM (active),15 µM (active)
CCCCNC(=O)NS(=O)(=O)c1ccc(C)cc1,–,inactive,inactive,inactive,inactive
CNCCC(Oc1ccccc1OC)c1ccccc1 (stereo not given),inactive,inactive,–,1.74 µM (active),–
COc1ccc(CCN(C)CCCC(C#N)(c2cc(OC)c(OC)c(OC)c2)C(C)C)cc1OC (stereo not given),–,inactive,inactive,–,–
